From PMC5540273 (PLoS ONE, 2017)

Each compound was assayed on CSF1R-autoinhibited. Settings: concentration: 1 μM, replicates: in singlicate; n = 1.
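Note: KINOMEscan kinase panel screen.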

Row | SMILES | %Inh
1 | CSc1cccc2c(-c3ccncn3)c(-c3ccc(F)cc3)nn12 [GW514786] | 21%
2 | COc1ccc(CNC(=O)NC2CCN(c3ccnc(Nc4ccc(F)cc4)n3)CC2)cc1 [GSK1379788] | 19%
3 | COCCOCCOc1cc2ncc3c4ccc(C#N)cc4[nH]c3c2cc1OC | 97.4%
4 | FC(F)(F)c1ccc(/C=C/c2cncnc2Nc2ccc3[nH]c(Cc4ccccc4)nc3c2)cc1 [GW709199] | 0%
5 | COc1cc(Nc2nccc(N3CCC(NC(=O)Nc4cccc(C(C)=O)c4)C3)n2)cc(OC)c1OC (stereo not drawn) [GSK1379753] | 0%
6 | O=C(O)C(F)(F)F.O=C(O)C(F)(F)F.O=c1[nH]ccc2nc(N[C@@H]3CCCNC3)nc(Nc3ccc(S(=O)(=O)N4CCOCC4)cc3)c12 [GSK2177277] | 83%
7 | Cc1ccc(C(=O)N2CC[C@@H](O)C2)cc1-n1c(C)cc(OCc2ccc(F)cc2F)c(Br)c1=O | 0%
8 | Cl.c1ccc(-c2ccc3c(Nc4ccc5[nH]ccc5c4)ccnc3c2)nc1 [GW440138] | 36%
9 | CCCCc1nn2ncccc2c1-c1ccnc(Nc2ccc(N3CCN(C)CC3)cc2)n1 [GW684941] | 73%
10 | COc1ccc(Nc2nccc(NCCNC(=O)c3cc4ccccc4s3)n2)cc1 [GSK1379896] | 0%
11 | COc1ccc(Nc2nccc(N3CCC(NC(=O)Nc4cccc(OC)c4)C3)n2)cc1 (stereo not drawn) [GSK1379742] | 0%
12 | O=C(Nc1ccccc1F)NC1CCN(c2ccnc(Nc3ccc(F)cc3)n2)CC1 [GSK1379800] | 46%
13 | Cn1cc(-c2ccc3c(c2)CCN3C(=O)Cc2cccc(F)c2)c2c(N)ncnc21 [GSK2603358] | 26%
14 | CCc1ccc(-c2ccc3c(c2)-c2c(cnn2C)S(=O)(=O)N3C)cc1 | 9%
15 | COc1cc(Nc2nccc(-c3c(-c4cccc(NC(=O)c5c(F)cccc5F)c4)nn4ccccc34)n2)cc(OC)c1OC [GSK323521] | 0%
16 | O=C(Nc1cccc(Oc2ccc3nc(NC(=O)C4CC4)cn3n2)c1)c1ccccc1C(F)(F)F | 88%
17 | O=c1[nH]cc(-c2ccc(N3CCOCC3)cc2)c2sc(-c3cn[nH]c3)cc12 [GSK2276055] | 0%
18 | Cc1cccc(Nc2nc(N[C@H]3CCNC3)ncc2C(N)=O)c1.Cl [GSK2197149] | 0%
19 | Nc1ncc(-c2cccnc2)c2scc(-c3ccc4c(c3)CCN4C(=O)Cc3ccccc3)c12 [GSK683281] | 5%
20 | Cl.Cl.NCC(C(=O)Nc1cc(Br)c(-c2ccnc3[nH]ccc23)s1)c1ccccc1 (stereo not drawn) [GSK1269851] | 0%
21 | Fc1ccc(-c2ncn(C3CCNCC3)c2-c2ccnc(Oc3ccc(-c4ccccc4)cc3)n2)cc1 [SB-245391] | 8%
22 | Cl.c1ccc(-c2ccc3c(Nc4ccc5[nH]ncc5c4)ccnc3c2)nc1 [GW440137] | 0%
23 | Cl.NC(=O)c1cccc(Nc2nccc(Nc3ccc(Oc4c(Cl)cccc4Cl)c(Cl)c3)n2)c1 [GW659009] | 0%
24 | O=C(Nc1cccc(-c2nn3ncccc3c2-c2ccnc(Nc3ccccc3)n2)c1)c1c(F)cccc1F [GSK198271] | 17%
25 | COC(=O)Nc1nc2ccc(Oc3ccc(NC(=O)Nc4cc(C(F)(F)F)ccc4F)cc3)cc2n1C.Cl [GW692089] | 0%
26 | Oc1cc(Nc2ccnc3cc(I)ccc23)ccc1F [GW552771] | 23%
27 | CC(C)c1nc(-c2cccc(NS(=O)(=O)c3c(F)cccc3F)c2F)c(-c2ccnc(Nc3ccc(N4CCOCC4)nc3)n2)s1 [GSK2008607] | 0%
28 | CCn1c(-c2nonc2N)nc2c(C#CC(C)(C)O)nc(OC[C@H](N)c3ccccc3)cc21 [GSK943949] | 0%
29 | CC(C)(C)c1ccc2nccc(Nc3cccc(O)c3)c2c1 [GW856795] | 54%

Each compound was assayed on CSF1R. Settings: concentration: 1 μM, replicates: in singlicate; n = 1.

Row | SMILES | %Inh
30 | CN1CCN(CCCNc2nccc(-c3c(-c4ccc(F)cc4)nn4cc(C(F)(F)F)ccc34)n2)CC1 [GW621581] | 0%
31 | C[C@@H]1CC[C@@H](C(=O)Nc2ccccc2)CN1c1cc(-c2ccc3c(N)n[nH]c3c2)nc(N)n1 [GSK2286062] | 0%
32 | Cl.Cl.NCC(NCc1ccc(-c2ccnc3[nH]ccc23)s1)c1ccccc1 (stereo not drawn) [GSK1321565] | 50%
33 | Nc1n[nH]c2cnc(-c3ccccc3)cc12 [SB-642124] | 17%
34 | COc1cccc(NC(=O)NC2CCN(c3ccnc(Nc4cc(OC)c(OC)c(OC)c4)n3)C2)c1 (stereo not drawn) [GSK1379763] | 34%
35 | COc1cccc(C(=O)Nc2cccc(Oc3ccc4nc(NC(=O)C5CC5)cn4n3)c2)c1 | 100%
36 | c1ccc(-c2n[nH]cc2Nc2ccnc3ccccc23)nc1 [GW694077] | 7%
37 | O=C(Nc1cccc(-c2nn3ccccc3c2-c2ccnc(Nc3cccc(C(F)(F)F)c3)n2)c1)c1c(F)cccc1F [GSK292658] | 89%
38 | CSc1cccc2c(-c3ccncn3)c(-c3ccc(F)cc3)nn12 [GW514786] | 0%
39 | COc1ccc(CNC(=O)NC2CCN(c3ccnc(Nc4ccc(F)cc4)n3)CC2)cc1 [GSK1379788] | 8%
40 | COCCOCCOc1cc2ncc3c4ccc(C#N)cc4[nH]c3c2cc1OC | 50%
41 | FC(F)(F)c1ccc(/C=C/c2cncnc2Nc2ccc3[nH]c(Cc4ccccc4)nc3c2)cc1 [GW709199] | 4%
42 | COc1cc(Nc2nccc(N3CCC(NC(=O)Nc4cccc(C(C)=O)c4)C3)n2)cc(OC)c1OC (stereo not drawn) [GSK1379753] | 31%
43 | O=C(O)C(F)(F)F.O=C(O)C(F)(F)F.O=c1[nH]ccc2nc(N[C@@H]3CCCNC3)nc(Nc3ccc(S(=O)(=O)N4CCOCC4)cc3)c12 [GSK2177277] | 99.9%
44 | Cc1ccc(C(=O)N2CC[C@@H](O)C2)cc1-n1c(C)cc(OCc2ccc(F)cc2F)c(Br)c1=O | 75%
45 | Cl.c1ccc(-c2ccc3c(Nc4ccc5[nH]ccc5c4)ccnc3c2)nc1 [GW440138] | 75%
46 | CCCCc1nn2ncccc2c1-c1ccnc(Nc2ccc(N3CCN(C)CC3)cc2)n1 [GW684941] | 99.9%
47 | COc1ccc(Nc2nccc(NCCNC(=O)c3cc4ccccc4s3)n2)cc1 [GSK1379896] | 0%
48 | COc1ccc(Nc2nccc(N3CCC(NC(=O)Nc4cccc(OC)c4)C3)n2)cc1 (stereo not drawn) [GSK1379742] | 0%

Row | SMILES | %Inh
49 | O=C(Nc1ccccc1F)NC1CCN(c2ccnc(Nc3ccc(F)cc3)n2)CC1 [GSK1379800] | 5%
50 | Cn1cc(-c2ccc3c(c2)CCN3C(=O)Cc2cccc(F)c2)c2c(N)ncnc21 [GSK2603358] | 94.7%
51 | CCc1ccc(-c2ccc3c(c2)-c2c(cnn2C)S(=O)(=O)N3C)cc1 | 3%
52 | COc1cc(Nc2nccc(-c3c(-c4cccc(NC(=O)c5c(F)cccc5F)c4)nn4ccccc34)n2)cc(OC)c1OC [GSK323521] | 93%
53 | O=C(Nc1cccc(Oc2ccc3nc(NC(=O)C4CC4)cn3n2)c1)c1ccccc1C(F)(F)F | 100%
54 | O=c1[nH]cc(-c2ccc(N3CCOCC3)cc2)c2sc(-c3cn[nH]c3)cc12 [GSK2276055] | 33%
55 | Cc1cccc(Nc2nc(N[C@H]3CCNC3)ncc2C(N)=O)c1.Cl [GSK2197149] | 87%
56 | Nc1ncc(-c2cccnc2)c2scc(-c3ccc4c(c3)CCN4C(=O)Cc3ccccc3)c12 [GSK683281] | 99.2%
57 | Cl.Cl.NCC(C(=O)Nc1cc(Br)c(-c2ccnc3[nH]ccc23)s1)c1ccccc1 (stereo not drawn) [GSK1269851] | 28%
58 | Fc1ccc(-c2ncn(C3CCNCC3)c2-c2ccnc(Oc3ccc(-c4ccccc4)cc3)n2)cc1 [SB-245391] | 12%
59 | Cl.c1ccc(-c2ccc3c(Nc4ccc5[nH]ncc5c4)ccnc3c2)nc1 [GW440137] | 27%
60 | Cl.NC(=O)c1cccc(Nc2nccc(Nc3ccc(Oc4c(Cl)cccc4Cl)c(Cl)c3)n2)c1 [GW659009] | 10%
61 | O=C(Nc1cccc(-c2nn3ncccc3c2-c2ccnc(Nc3ccccc3)n2)c1)c1c(F)cccc1F [GSK198271] | 99.7%
62 | COC(=O)Nc1nc2ccc(Oc3ccc(NC(=O)Nc4cc(C(F)(F)F)ccc4F)cc3)cc2n1C.Cl [GW692089] | 86%
63 | Oc1cc(Nc2ccnc3cc(I)ccc23)ccc1F [GW552771] | 23%
64 | CC(C)c1nc(-c2cccc(NS(=O)(=O)c3c(F)cccc3F)c2F)c(-c2ccnc(Nc3ccc(N4CCOCC4)nc3)n2)s1 [GSK2008607] | 86%
65 | CCn1c(-c2nonc2N)nc2c(C#CC(C)(C)O)nc(OC[C@H](N)c3ccccc3)cc21 [GSK943949] | 35%
66 | CC(C)(C)c1ccc2nccc(Nc3cccc(O)c3)c2c1 [GW856795] | 12%
